Measurements published in PubChem BioAssay (EPA / NIEHS).
Where “and” joins values, the source holds several entries; their conditions need not be identical. Identical values can stand only once. Inconclusive results are not listed. Where a structure was tested more than once in an assay, its records may differ in their call. Calls of active or inactive are those of the source. Rule for the calls, unless noted: active = hit-call score of the fitted dose curve at least 0.9, where 1 is the maximum; inactive = score below 0.9.

Key:
[1] = CCTE_Shafer_MEA_dev_per_burst_interspike_interval: CCTE's Neural Network Formation Assay for Burst Interspike Interval, Shafer Lab (AID 2284044);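 for AC50: potency for a decrease of within-burst interspike interval below DMSO level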
Summary of the method: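 Readout is the average time between spikes inside single-electrode bursts, taken as a well mean across bursting electrodes. Cortical neurons from rat developed networks on MEA plates under continuous 12-day exposure; recordings on days 5, 7, 9 and 12 were integrated by trapezoidal AUC.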

[2] = CCTE_Shafer_MEA_dev_burst_duration_mean: CCTE's Neural Network Formation Assay for Mean Burst Duration, Shafer Lab (AID 2284045);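 for AC50: curve fitted for loss meaning shorter burst duration than DMSO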
Summary of the method: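 Network-formation assay in primary rat cortical neurons; treatment spans twelve days of development. Mean burst duration per well is integrated by trapezoidal AUC and fitted in the loss-of-signal direction against DMSO baseline.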

[3] = CCTE_Shafer_MEA_dev_interburst_interval_mean: CCTE's Neural Network Formation Assay for Mean Interburst Interval, Shafer Lab (AID 2284046);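 note: well-mean interburst interval of bursting electrodes as AUC over four recording days; curve fitted for decrease in interburst interval relative to DMSO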
Summary of the method: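 Developing rat cortical networks on 48-well MEAs receive compound from the day of plating. Burst intervals from each active electrode are averaged per well, and AUC over the recording days is fitted in the negative direction against DMSO.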

[4] = CCTE_Shafer_MEA_dev_inter_network_spike_interval_mean: CCTE's Neural Network Formation Assay for Mean Inter-network Spike Interval, Shafer Lab (AID 2284047);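 for AC50: potency for a decrease in mean inter-network spike interval below DMSO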
Summary of the method: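 Rat cortical cultures, 1.5 x 10^5 cells/well on 48-well MEA plates; continuous exposure days 0–12, medium and compound refreshed DIV 5, 9. Mean time between consecutive network-spike peaks; AUC across DIV 5/7/9/12; DMSO baseline, negative fitting direction.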

[5] = CCTE_Shafer_MEA_dev_network_spike_number: CCTE's Neural Network Formation Assay for Number of Network Spikes, Shafer Lab (AID 2284048);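 for AC50: fit as a loss of signal meaning fewer network spikes than DMSO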
Summary of the method: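 Extracellular recordings from 16-electrode wells track network formation in rat cortical cultures under continuous treatment from plating. The endpoint is network spike number, expressed as AUC across DIV 5–12 relative to DMSO vehicle.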

[6] = CCTE_Shafer_MEA_dev_network_spike_peak: CCTE's Neural Network Formation Assay for Mean Number of Electrodes in Network Spike, Shafer Lab (AID 2284049);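 for AC50: fitted for loss of signal meaning fewer electrodes in network spikes than DMSO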
Summary of the method: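 Continuous 12-day exposure of rat cortical cultures, starting at plating, on MEA plates. Endpoint: electrodes participating in network-spike peaks, AUC across DIV 5–12, DMSO as negative control.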

[7] = CCTE_Shafer_MEA_dev_spike_duration_mean: CCTE's Neural Network Formation Assay for Mean Spike Duration, Shafer Lab (AID 2284051);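 note: mean network spike duration pooled as area under curve over DIV 5 to 12 recordings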;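 for AC50: potency for a decrease in mean network spike duration versus DMSO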
Summary of the method: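 Readout is the average length of network spikes, clustered firing across electrodes, summed over DIV 5, 7, 9 and 12 as area under the curve. Neurons from rat cortex developed networks on MEA plates under continuous 12-day exposure.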

[8] = CCTE_Shafer_MEA_dev_network_spike_duration_std: CCTE's Neural Network Formation Assay for Standard Deviation of Network Spike Duration, Shafer Lab (AID 2284052);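 note: area under curve of spike duration SD across recording days 5 to 12; hits are decreases in network spike duration SD versus DMSO vehicle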
Summary of the method: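 Read-out is the trapezoidal area-under-the-curve across recordings made on days 5, 7, 9 and 12, fitted in the negative direction against DMSO baseline. Neurons were primary rat cortical cells treated from day 0, with treatment renewed at each feed.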

[9] = CCTE_Shafer_MEA_dev_per_network_spike_spike_number_mean: CCTE's Neural Network Formation Assay for Mean Number of Spikes in a Network Spike, Shafer Lab (AID 2284053)
Summary of the method: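 Continuous twelve-day exposure of developing rat cortical networks grown over 16 microelectrodes per well; spontaneous firing is captured at four time points, and the per-network-spike spike number is integrated over development by trapezoidal AUC.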

[10] = CCTE_Shafer_MEA_dev_per_network_spike_spike_percent: CCTE's Neural Network Formation Assay for Percent of Spikes in a Network Spike, Shafer Lab (AID 2284054)
Summary of the method: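 Developing networks of rat cortical neurons are dosed at day 0 and recorded extracellularly four times up to day 12. The endpoint is the area under the curve of percent spikes in network spikes, fitted in the negative direction relative to DMSO.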

[11] = CCTE_Shafer_MEA_dev_LDH: CCTE's Lactate Dehydrogenase Assay for Cytotoxicity in the Neural Network Formation Assay, Shafer Lab (AID 2284068; active = hit-call score of the fitted dose curve at least 0.9, where 1 is the maximum;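 note: exposure for twelve days from plating with re-dosing on DIV 5 and 9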)
Summary of the method: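 Cytotoxicity companion to network-formation recordings: rat cortical neurons received compound over 12 days of development, re-dosed at DIV 5 and 9 feeds. Viability was inferred from LDH enzyme activity relative to DMSO.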

[12] = CCTE_Shafer_MEA_acute_AB: CCTE's Alamar Blue Assay for Cytotoxicity in the Neural Acute Assay, Shafer Lab (AID 2284069; active = hit-call score of the fitted dose curve at least 0.9, where 1 is the maximum;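 note: active compounds lower the viability signal compared with DMSO wells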)
Summary of the method: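 Metabolic activity in chemically exposed rat cortical neurons (MEA cultures, day 13/15 post-plating) measured via CellTiter Blue resazurin reduction, 544/590 nm fluorescence; fitted relative to DMSO, with signal loss indicating reduced viability.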

[13] = CCTE_Shafer_MEA_dev_AB: CCTE's Alamar Blue Assay for Cytotoxicity in the Neural Network Formation Assay, Shafer Lab (AID 2284083; active = hit-call score of the fitted dose curve at least 0.9, where 1 is the maximum;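 note: twelve days of exposure from plating with re-dosing on DIV 5 and 9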)
Summary of the method: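 Fluorescent resazurin reduction serves as the viability read-out, with DMSO as negative control and baseline. Cells were primary rat cortical neurons grown on MEA plates and dosed from day 0 to day 12, treatment renewed on DIV 5 and 9.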

[14] = CCTE_Shafer_MEA_acute_LDH: CCTE's Lactate Dehydrogenase Assay for Cytotoxicity in the Neural Acute Assay, Shafer Lab (AID 2284086; active = hit-call score of the fitted dose curve at least 0.9, where 1 is the maximum;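 note: active means LDH release rises above DMSO vehicle level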)
Summary of the method: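 Medium collected from MEA wells of primary rat cortical cultures (DIV 13 or 15) immediately after 40 min chemical exposure is assayed spectrophotometrically for lactate dehydrogenase activity. Endpoint fitted in positive direction versus DMSO.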

[15] = CCTE_Shafer_MEA_dev_mutual_information_norm: CCTE's Neural Network Formation Assay for Mutual Information Normalization, Shafer Lab (AID 2284091);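 for AC50: mutual information between electrodes summarised as area under curve across four recording days; potency is for a decrease in mutual information relative to DMSO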
Summary of the method: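 Exposure of primary rat cortical neurons began at plating and ran to DIV 12, with full media and treatment renewal after DIV 5 and 9 recordings. Mutual information AUC (DIV 5–12) was analysed for loss versus DMSO.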

[16] = CCTE_Shafer_MEA_dev_correlation_coefficient_mean: CCTE's Neural Network Formation Assay for Mean Correlation Coefficient, Shafer Lab (AID 2284093);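 for AC50: well mean pairwise spike train correlation integrated as AUC over recording days 5 to 12; potency fitted for loss of correlation relative to DMSO vehicle wells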
Summary of the method: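 Read-out: well-mean correlation coefficient of spike trains between electrode pairs, collapsed over four recording days as trapezoidal area-under-the-curve. Developing rat cortical neuron networks grown on MEAs received test chemical continuously from plating.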

[17] = UKN5_HCS_SBAD2_cell_viability: Viability Assessment in the University of Konstanz (UKN) Leist Lab Neurite Outgrowth Assay in human iPSC-derived immature Dorsal Root Ganglia Neurons (UKN5) (AID 2284056)
Summary of the method: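 iPSC-derived immature peripheral neurons (SBAD2) seeded on Matrigel with CHIR99021, SU5402 and DAPT, dosed 1 h later for 24 h. Viability from Hoechst H-33342 and calcein-AM live staining, high-content imaging; bidirectional fit versus DMSO.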

[18] = UKN5_HCS_SBAD2_neurite_outgrowth: University of Konstanz (UKN) Leist Lab Neurite Outgrowth Assay in human iPSC-derived immature Dorsal Root Ganglia Neurons (UKN5) (AID 2284070); conditions: actives raise or lower the signal
Summary of the method: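 Thaw, seed on Matrigel (100.000 cells/cm2), dose 1 h later; at 23 h live-stain with H-33342 and calcein-AM for 60 min; image at 24 h. Neurite area fitted bidirectionally vs DMSO.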

DIO2 (gene 1734) = test: CCTE_GLTED_hDIO2: CCTE's human Deiodinase 2 (DIO2) Inhibition Assay, Great Lakes Toxicology and Ecology Division (GLTED) Lab (AID 2284050; active = hit-call score of the fitted dose curve at least 0.9, where 1 is the maximum)
Summary of the method: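 Inhibition is judged by reduced iodide release: uninhibited human DIO2 frees iodide from substrate over 3 h, measured afterward by Sandell-Kolthoff colorimetry. Iodinated chemicals or nitrite, iron and thiocyanate may interfere.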

DIO3 (gene 1735) = test: CCTE_GLTED_hDIO3: CCTE's human Deiodinase 3 (DIO3) Inhibition Assay, Great Lakes Toxicology and Ecology Division (GLTED) Lab (AID 2284055; active = hit-call score of the fitted dose curve at least 0.9, where 1 is the maximum;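 for AC50: potency is for inhibition seen as loss of released iodide signal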)
Summary of the method: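 Human type 3 deiodinase, expressed via adenovirus system, was exposed to test chemicals for 3 hours in a cell-free format. Released iodide was then determined spectrophotometrically by Sandell-Kolthoff; plates ran in triplicate.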

Measured: AC50

CCCCNC(=O)OCC#CI
inactive: [4] | [12] | [14]
active: [1] 7.65 µM and 1.63 µM | [2] 4.03 µM and 1.28 µM | [3] 3.24 µM and 2.21 µM | [5] 2.92 µM and 1.21 µM | [6] 3.81 µM and 1.53 µM | [7] 3.81 µM and 1.12 µM | [8] 2.46 µM and 1.09 µM | [9] 2.76 µM and 1.55 µM | [10] 2.91 µM and 1.17 µM | [11] 3.84 µM and 1.13 µM | [13] 3.1 µM and 1.55 µM | [15] 1.81 µM and 1.09 µM | [16] 3.8 µM and 1.05 µM

COP(N)(=O)SC (stereo not drawn)
inactive: [1] | [2] | [3] | [4] | [5] | [6] | [7] | [8] | [9] | [10] | [11] | [13] | [14] | [15] | [16]
active: [6] 15 µM

COC(=O)C(C)Oc1ccc(Oc2ccc(Cl)cc2Cl)cc1 (stereo not drawn)
inactive: [12] | [14]

COc1ccc(C(c2ccc(OC)cc2)C(Cl)(Cl)Cl)cc1
active: [6] 8.43 µM | [7] 2.99 µM | [8] 1.97 µM | [9] 9.95 µM | [10] 3.28 µM | [11] 4.87 µM | [13] 12.2 µM | [15] 1.97 µM | [16] 2.95 µM
inactive: [1] | [2] | [3] | [4] | [5]

OC(c1ccc(Cl)cc1)(c1cncnc1)c1ccccc1Cl (stereo not drawn)
inactive: [12]

CCOc1cc(Oc2ccc(C(F)(F)F)cc2Cl)ccc1[N+](=O)[O-]
inactive: [4]
active: [1] 11.4 µM | [2] 6.99 µM | [3] 4.76 µM | [5] 6.09 µM | [6] 6.67 µM | [7] 4.18 µM | [8] 1.13 µM | [9] 4.48 µM | [10] 13.2 µM | [11] 17.7 µM | [13] 30 µM | [15] 4.49 µM | [16] 6.5 µM

CC1COC(Cn2cncn2)(c2ccc(Oc3ccc(Cl)cc3)cc2Cl)O1 (stereo not drawn)
inactive: [12] | [14]

CCCCNC(=O)n1c(NC(=O)OC)nc2ccccc21
active: [6] 15 µM | [9] 15 µM | [18] 7.98 µM | [16] 15 µM
not listed: [11] | [12] | [14] | DIO2 (gene 1734) | DIO3 (gene 1735)
inactive: all other assays above

CS/C(C)=N/OC(=O)N(C)SN(C)C(=O)O/N=C(\C)SC
inactive: [12] | [14]

Cc1ccc(-c2c(Cl)nc(C#N)n2S(=O)(=O)N(C)C)cc1
active: [5] 30.2 µM | [6] 21.8 µM | DIO2 (gene 1734) 81.8 µM | [7] 29.7 µM | [9] 14.4 µM | [11] 30.3 µM | [13] 50 µM | [15] 15.2 µM | [16] 27.9 µM
not listed: [17] | [18]
inactive: all other assays above

CN(C)C(=S)SSC(=S)N(C)C
active: [1] 0.0227 µM | [2] 0.00155 µM | [3] 0.0116 µM | [4] 0.0116 µM | [5] 0.00554 µM | [6] 0.0107 µM | DIO2 (gene 1734) 55.7 µM | [7] 0.00527 µM | [8] 0.00705 µM | [9] 0.00976 µM | [10] 0.00821 µM | DIO3 (gene 1735) 43.1 µM | [11] 0.00506 µM | [13] 0.012 µM | [15] 0.00669 µM | [16] 0.00907 µM

C#CCOS(=O)OC1CCCCC1Oc1ccc(C(C)(C)C)cc1 (stereo not drawn)
inactive: [12] | [14]

COP(=S)(OC)Oc1nc(Cl)c(Cl)cc1Cl
not listed: [12] | [17] | [18] | DIO2 (gene 1734) | DIO3 (gene 1735)
inactive: all other assays above
